Source: PubChem BioAssay (several laboratories)
FGF22 binding: FGF22 (human) thermal shift binding. Q9HCT0. recombinant FGF22 thermal shift, SYPRO orange fluorescence; percent of sucrose octasulfate shift, DMSO zero. activity (Tm shift, normalised), % at 9.99 µM. actives 1.5% (n = 340,000). AID 651658;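 active = mean Tm shift, scaled 0 neutral to 100 positive control, at about 1.3% or above, every replicate too, limit read from the data; inconclusive = no clear call, values can overlap the other calls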
AF4-AF9 inh: inhibitors of human MLL-AF4/AF9 interaction | P42568 | AlphaScreen, biotin-AF4 peptide binding to FLAG-AF9 | inhibition, % at 10 µM | actives 0.47% (n = 350,000) | AID 651704;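 active = every replicate reaching a set inhibition limit, whatever the replicate mean, cut at about 25% in these data; inconclusive = mean inhibition reaches that limit but some replicates miss it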;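 also: 0% = plate neutral control median and 100% = total signal loss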
Target sequence (P42568 whole entry, looked up): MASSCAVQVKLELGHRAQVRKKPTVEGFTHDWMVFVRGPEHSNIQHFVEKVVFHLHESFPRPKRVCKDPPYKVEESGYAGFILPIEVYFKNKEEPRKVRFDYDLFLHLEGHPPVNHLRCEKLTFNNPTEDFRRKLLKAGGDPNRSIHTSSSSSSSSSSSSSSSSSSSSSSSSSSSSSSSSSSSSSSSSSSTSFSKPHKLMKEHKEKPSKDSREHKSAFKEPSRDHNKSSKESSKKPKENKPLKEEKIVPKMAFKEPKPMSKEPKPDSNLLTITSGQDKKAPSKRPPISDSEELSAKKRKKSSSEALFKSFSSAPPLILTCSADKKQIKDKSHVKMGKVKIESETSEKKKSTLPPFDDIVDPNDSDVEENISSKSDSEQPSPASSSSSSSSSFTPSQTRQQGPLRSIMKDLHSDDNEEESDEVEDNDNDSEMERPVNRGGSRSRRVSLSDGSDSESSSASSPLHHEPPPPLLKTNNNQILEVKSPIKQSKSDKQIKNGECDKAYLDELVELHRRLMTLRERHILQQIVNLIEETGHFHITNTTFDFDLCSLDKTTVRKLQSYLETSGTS
Wnt act: Wnt/beta-catenin pathway activation; Wnt/beta-catenin reporter cell assay, activator, plate reader; AID 743398; actives 1.2% (n = 300,000); activation, % at 9.35 µM; in the data active = activation above about 30%, passing the limit was not always enough; inconclusive = no clear call, values can overlap the other calls;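 also: 0% = neutral control wells and 100% = positive control wells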
SMARCA2 activ: activators of SMARCA2 function. MG213 cells, MMTV-luciferase reporter, dexamethasone, overnight. activation, % at 9.1 µM. actives 1% (n = 370,000). AID 652017; in the data active = activation above about 7.8%;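 also: 0% = vehicle wells and 100% = reference activator wells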
esBAF inh: SWI/SNF esBAF complex inhibition; reporter increase, % at 12.5 µM; mouse ES cells, Bmi1-luciferase knock-in reporter, 24 h; 100% = twice the neutral-well signal; actives 2% (n = 350,000); in the data active = activation above about 40%; inconclusive = no clear call, values can overlap the other calls;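 also: 0% = median of the plate's neutral control wells and 100% = double that signal; a rise in the Bmi1 reporter signal indicates esBAF inhibition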
MITF TRPM1 HTS: increases MITF-driven TRPM1 promoter luciferase signal | SK-MEL-5 TRPM1-promoter luciferase, 24 h; % of positive control, neutral wells = 0 | activation, % at 12.5 µM | actives 0.75% (n = 300,000) | AID 588334;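 active = mean activation of at least 80% with every replicate also reaching 80%; inconclusive = mean reaches 80% but some replicate falls short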;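 also: 0% = neutral control wells and 100% = parthenolide positive control wells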
Numbers without * were called inactive; ? = inconclusive; . = not tested or not shown. Compounds with a hit are over-represented: about 4.3% of the library has one in this group of screens.

SMILES	FGF22 binding	AF4-AF9 inh	Wnt act	SMARCA2 activ	esBAF inh	MITF TRPM1 HTS
CCc1sc(NC(C)=O)nc1-c1ccccc1	0.0	-1.0	.	-2.7	0.4	20.6
COc1ccc(NC(=O)c2ccc(-c3c(C)noc3C)c3ccoc23)cc1	0.7	-0.1	23.4	-1.7	55.6*	.
COc1ccccc1Oc1ccc(N/C=C/C(=O)c2ccco2)cc1	0.2	5.4	16.3	3.4	86.8*	59.5
CC(C)NC(=O)Nc1ccc2c(c1)C(=O)N([C@H](C)CO)C[C@@H](C)[C@@H](CN(C)C)OCCCC[C@H](C)O2	0.2	-3.0	.	.	.	.
CCNC(=S)NCc1ccc2[nH]c(C)cc2c1	-0.2	27.0*	-0.7	6.8	7.6	.
CSc1ccc(/C=N/NC(=O)c2ccccc2Cl)cc1	40.9	5.4	7.5	3.2	78.7*	44.2
COc1ccc(NC(=O)c2ccccc2)cc1	-0.2	6.3	28.1	7.0	21.4	108.1*
COC(=O)N/N=C/c1ccc(OC(=O)/C=C/c2ccco2)cc1	-0.1	-0.3	53.4*	-1.7	.	.
Cn1nnnc1SCc1ccc(C(=O)Nc2ccc(Br)cc2)cc1	.	.	.	2.5	72.3*	30.1
Cc1ccc(-c2ccc(C3[C@H]4CNC[C@@H]3N4Cc3cccc(F)c3)cc2)cc1 (stereo partly specified)	.	0.9	.	.	.	.
CC(C)C[C@H]1CNC(=S)N1C[C@H]1CCCN1C[C@H](Cc1ccc(O)cc1)N1C[C@H](Cc2ccc(O)cc2)N(CC2CCCCCC2)C1=S	42.9*	-0.7	-3.2	-2.5	0.8	.
CC(=O)Nc1ccc(/C=C/c2nc(-c3ccccc3O)n[nH]2)cc1	0.1	-0.9	17.8	1.8	73.0*	57.7
Cc1cccc(-n2c(C)cc(C(=O)NC3CCCCC3)c2C)c1	-0.4	-0.2	21.2	2.0	15.9	63.3
COc1ccc2nc(NC(=O)c3ccco3)sc2c1	0.6	-3.4	2.7	-1.4	-57.1	-7.8
O=C(NNC(=O)c1cccc2ccccc12)c1ccc(Cl)cc1Cl	0.9	1.5	-5.7	3.2	61.3*	18.0
S=C(NCc1ccccc1)Nc1ccc2ccccc2c1	0.2	-2.3	21.5	2.0	80.5*	59.8
CCc1ccccc1Nc1nc(-c2cccnc2)cs1	-0.3	0.8	18.3	-0.1	23.0	.
CCCc1cn(CC[C@H]2CC[C@H](NC(=O)C3CCOCC3)[C@@H](CO)O2)nn1	-0.1	-3.7	.	.	3.2	.
C#CCN(C(=O)C1CCC(=O)N(CCc2cccc(F)c2)C1)C1CCCCC1 (stereo unspecified)	0.0	-0.1	32.6*	1.1	.	.
COc1ccc(NC(=O)C2CCN(S(=O)(=O)c3cccc4nonc34)CC2)cc1OC	0.1	25.7*	19.8	-0.6	-0.8	8.5
CCOC(=O)c1ccc(N2Cc3ccccc3C2=NC(=O)c2cccs2)cc1	.	.	21.0	-0.2	.	112.4*
COc1nc(Nc2ccc(O)cc2)nc(OC(C(F)(F)F)C(F)(F)F)n1	.	.	.	-2.3	-7.9	-7.9
CCN1C(=O)S/C(=C\c2ccc(N3CCOCC3)cc2C)C1=O	.	.	81.3*	3.8	55.4*	66.4
O=C(O)c1cccc(Nc2nc(N3CCOCC3)nc(N3CCOCC3)n2)c1	.	.	-5.0	-0.8	-10.9	-11.1
CCCCCCCn1c(=N)n(CC(O)c2ccco2)c2ccccc21 (stereo unspecified)	43.7*	11.4	-2.9	-5.9	.	-28.1
SMILES	FGF22 binding	AF4-AF9 inh	Wnt act	SMARCA2 activ	esBAF inh	MITF TRPM1 HTS
Cc1nn(-c2nc3ccccc3s2)c(N)c1-c1ccccc1	-0.1	0.9	?	0.0	94.6*	?
O=[N+]([O-])c1cc(-c2cnc3ccccc3n2)ccc1Cl	43.7*	-0.5	?	2.9	.	18.1
O=C(Nc1ccc(F)c(Cl)c1)c1cc(C2CCCN(S(=O)(=O)c3cccs3)C2)on1 (stereo unspecified)	-0.1	-0.6	-1.0	-2.7	11.2	.
O=C(C[C@H]1C[C@H]2c3cc(NC(=O)CC4CC4)ccc3O[C@H]2[C@H](CO)O1)NCc1ccc2c(c1)OCO2	0.7	-9.1	.	.	-0.2	.
O=C(NNC(=S)Nc1ccccc1)c1cccc(Br)c1	.	.	.	4.4	46.9*	11.3
O=C(C[C@@H]1C=C[C@@H](NC(=O)C2CCC2)[C@@H](CO)O1)NCCCN1CCOCC1	0.3	-0.8	.	.	-2.1	.
O=C(C[C@H]1CC[C@H](NC(=O)Nc2cc(F)ccc2F)[C@H](CO)O1)Nc1ccc(-c2ccccc2)cc1	.	-14.7	.	.	15.6	.
O=C(NC1CCCCC1)N[C@H]1CC[C@H](CCNS(=O)(=O)c2ccc(Cl)cc2)O[C@@H]1CO	-0.4	1.0	.	.	3.8	.
CCOc1cc(CNc2ncn[nH]2)ccc1OCC(=O)NC(C)(C)C	43.2*	-2.6	-1.4	-5.3	.	-7.4
O=C(N/N=C\c1cn(-c2ccccc2)nc1-c1ccccc1)c1ccc2c(c1)OCO2	.	.	-1.9	-0.3	43.7*	42.1
CNc1c([N+](=O)[O-])cnn1-c1ccc(Cl)cc1Cl	.	.	-0.9	0.6	-5.1	5.5
O=C(O)CCn1ncc2ccccc2c1=O	43.4*	-1.9	0.4	-0.3	8.3	0.3
O/C(=C\c1nc2ccccc2[nH]1)c1cccs1	-0.3	0.0	39.3*	2.2	41.7*	5.5
CCNC(=O)C[C@@H]1C=C[C@H](NS(=O)(=O)c2ccc(C)cc2)[C@H](CO)O1	0.4	-1.0	.	.	4.0	.
COc1ccc(S(=O)(=O)Nc2cccc3ccc(O)cc23)cc1	-0.3	3.3	-11.0	-1.8	.	.
O=C(Nc1ccccc1N1CCCCC1)c1cccc([N+](=O)[O-])c1	-0.1	5.4	0.1	-1.9	.	-8.3
Nc1c(C(=O)Nc2ccc3c(c2)OCCO3)nnn1Cc1cccc(Br)c1	-0.3	3.7	42.2*	4.2	55.0*	102.0*
Cc1ccc2nc(NC(=O)CN3CCN(c4ccccn4)CC3)sc2c1	-0.1	0.0	2.3	-2.3	0.5	-5.8
CN(C)CC(=O)N1[C@@H](CO)[C@@H](c2ccccc2)C12CN(Cc1cccnc1)C2	0.1	-2.8	.	.	.	.
N#C[C@H]1[C@@H](c2ccccc2-c2ccccc2F)[C@@H](CO)N1C(=O)C1CC1	-0.2	-1.1	.	.	.	.
COc1cc(/C=N/NC(=O)c2cccc([N+](=O)[O-])c2)ccc1OC(=O)c1ccco1	42.9*	3.0	0.2	-2.7	.	-4.5
CCc1ccc(NC(=O)NC2CCCCCCC2)cc1	-0.2	-3.2	19.0	6.2	57.9*	95.4*
Cc1cc([N+](=O)[O-])ccc1NC(=O)/C=C/c1cccs1	.	.	35.0*	2.9	.	70.1
C[C@H]1CN([C@@H](C)CO)C(=O)c2cc(C#CC3CCCCC3)cnc2O[C@@H]1CN(C)S(=O)(=O)c1ccc(F)cc1	-0.1	-8.8	.	.	-5.0	.
Cn1cc(Cl)c(/C(N)=N/OC(=O)c2ccccc2C(F)(F)F)n1	-0.3	1.8	20.4	7.6	50.8*	76.0
NC(=O)CC(NC(=O)Cc1ccc(Br)cc1)c1ccc(NC2CCN(Cc3ccccc3)CC2)c([N+](=O)[O-])c1 (stereo unspecified)	-0.4	-13.6	21.2	-1.1	2.1	28.3
O=C(Cc1ccncc1)NCC[C@H]1CC[C@@H](NC(=O)Nc2ccc(Cl)cc2)[C@H](CO)O1	0.1	0.6	.	.	-2.4	.
